Results from PubChem BioAssay (NCI).
About 79,000 compounds went through this panel and 15% of them were active in at least one assay; those are over-represented in the sample as a whole. Unmarked numbers belong to inactive results. Activity calls are given as the source filed them. No stated cut-off is given here; in the data, active means growth inhibition above about 70%; inactive means the rest.

Assays:
[1] = NCI Yeast Anticancer Drug Screen. Data for the rad50 strain (AID 155);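 further: 0% = growth of vehicle-only cultures of the same strain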; conditions: S. cerevisiae rad50 strain growth inhibition, hits give high values
Outline: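 Yeast carrying a defined DNA repair defect were exposed to test compounds, and growth was compared with vehicle-treated controls to give percent inhibition.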

[2] = NCI Yeast Anticancer Drug Screen. Data for the mec2-1 strain (AID 157); conditions: S. cerevisiae mec2-1 strain, hits give high values
Outline: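 Vehicle-treated cultures served as reference for growth inhibition of compound-exposed mec2-1 yeast.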

[3] = NCI Yeast Anticancer Drug Screen. Data for the sgs1 mgt1 strain (AID 161);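 further: 0% = growth of cultures given vehicle only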; conditions: S. cerevisiae sgs1 mgt1 strain, hits give high values
Outline: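 Read-out: growth inhibition vs vehicle controls. Cells: mutant yeast strain deficient in DNA damage repair.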

[4] = NCI Yeast Anticancer Drug Screen. Data for the cln2 rad14 strain (AID 165);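 further: 0% = growth equal to vehicle treated cultures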; conditions: S. cerevisiae cln2 rad14 strain, hits give high values
Outline: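 Each compound was tested on cln2 rad14 yeast. Inhibition of growth was calculated against vehicle-exposed controls.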

[5] = NCI Yeast Anticancer Drug Screen. Data for the bub3 strain (AID 167); conditions: S. cerevisiae bub3 mutant strain, hits give high values
Outline: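 Compounds were applied to a genetically altered yeast strain carrying a cell-cycle control defect. Growth inhibition was scored against vehicle-treated controls.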

[6] = NCI Yeast Anticancer Drug Screen. Data for the mlh1 rad18 strain (AID 175); conditions: S. cerevisiae mlh1 rad18 strain growth inhibition, hits give high values
Outline: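 Vehicle-treated cultures served as the reference for growth inhibition in a yeast strain carrying DNA damage repair alterations exposed to each compound.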

[7] = at 5.0 µM (retest, dose inferred, filed as 0.5)
[8] = at 50.0 µM (retest, dose inferred, filed as 5.0)

Compound | growth inhibition [1, 7] | growth inhibition [1, 8] | growth inhibition ([1]; at 50.0 µM) | growth inhibition [2, 7] | growth inhibition [2, 8] | growth inhibition ([2]; at 50.0 µM) | growth inhibition [3, 7] | growth inhibition [3, 8] | growth inhibition ([3]; at 50.0 µM) | growth inhibition [4, 7] | growth inhibition [4, 8] | growth inhibition ([4]; at 50.0 µM) | growth inhibition [5, 7] | growth inhibition [5, 8] | growth inhibition ([5]; at 50.0 µM) | growth inhibition [6, 7] | growth inhibition [6, 8] | growth inhibition ([6]; at 50.0 µM)
Cc1n[n+]([O-])c(C)cc1[N+](=O)[O-] | 0% | 50% | 93.7% (active) | 4% | 32% | 44.6% | 17% | 87% (active) | 85.6% (active) | -5% | 42% | 76.5% (active) | -8% | 16% | 65% | 58% | 94% (active) | 92.2% (active)
O=[N+]([O-])c1ccc(S(=O)(=O)C/C=C/CCl)c([N+](=O)[O-])c1 | 54% | 99% (active) | 99.2% (active) | 34% | 100% (active) | 99.6% (active) | 43% | 99% (active) | 99.5% (active) | 20% | 99% (active) | 99.5% (active) | 37% | 99% (active) | 99.4% (active) | 71% (active) | 99% (active) | 99.5% (active)
Cc1cc(-c2ccccc2)c(C)c(-c2ccccc2)c1-c1ccccc1 | 5% | 4% | 74.6% (active) | 0% | -1% | 37.9% | 3% | 7% | 40% | -5% | 64% | 80.7% (active) | -13% | 13% | 57.4% | 1% | 16% | 60.8%
O=Cc1c(Cn2ccnc2)c2cc([N+](=O)[O-])ccc2n1Cc1ccccc1 | 5% | 49% | 62.5% | 4% | 39% | 13.7% | 6% | 48% | 57.2% | -2% | -17% | 22.9% | -3% | -1% | 3.8% | 8% | 64% | 68.5%
ClC/C=C/c1ccccc1 | 2% | 31% | 68.8% | -1% | 11% | 16.9% | 3% | 15% | 61% | 6% | 1% | -7.2% | 7% | 20% | 37.1% | 3% | 18% | 62.6%
CNC(=O)OC1/C(C)=C\C(C)C(O)C(OC)CC(C)CC2=C(OC)C(=O)C=C(C2=O)N(C)C(=O)/C(C)=C/C=C\C1OC (stereo not given) | -24% | 25% | 65% | -28% | 70% (active) | 83.8% (active) | -22% | 39% | 65.8% | 8% | 68% | 50% | 9% | 80% (active) | 73.6% (active) | -3% | 68% | 51%
Cc1nc(-c2ccccc2)nc2c1nc(C(C)C)n2Nc1ccccc1 | -2% | 20% | 94.1% (active) | -3% | 41% | 57.6% | 0% | 25% | 73.8% (active) | -9% | 33% | 64.8% | 3% | 35% | 80.8% (active) | -4% | 37% | 78.5% (active)
CCCCCCCN=C(N)c1ccc(C(=O)OC2CCCCC2)cc1 | -1% | 84% (active) | 96.8% (active) | 17% | 89% (active) | 98% (active) | 34% | 98% (active) | 99% (active) | 1% | 70% (active) | 96.4% (active) | 1% | 73% (active) | 97.5% (active) | 21% | 90% (active) | 99% (active)
CCCOc1cc(C(=O)OCCN(CC)CC)cc(OCCC)c1OCCC | 6% | 29% | 36.9% | 6% | 19% | 15.8% | 4% | 43% | 44.8% | 8% | 13% | 15.1% | -21% | 12% | 23% | 0% | 41% | 61.8%
CCOP(=O)(OCC)/C(C#N)=C/c1coc2cc(C)cc(C)c2c1=O | 19% | 99% (active) | 86.7% (active) | -7% | 100% (active) | 91.9% (active) | -10% | 99% (active) | 78% (active) | 0% | 99% (active) | 59% | -9% | 98% (active) | 87.2% (active) | 26% | 99% (active) | 82.2% (active)
